Test results from the supplement of paper PMC6897291.

Experiments:
U-2932 = experiment: growth inhibition by drug plus 177Lu-lilotomab satetraxetan (1 - RLU/untreated control) (fraction); higher = stronger inhibition; settings: 177Lu-lilotomab satetraxetan 1 ug/ml
Method in brief: (§1)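 RIVA or U-2932 cells, untreated or pretreated 18 h with a radiolabelled anti-CD37 antibody conjugate (~600 MBq/mg; 0.5 µg/ml RIVA, 1 µg/ml U-2932), were washed and seeded at 3,000 cells/well on plates pre-printed with the Selleck Cambridge Cancer Compound library. Doses were 10/100 nM (RIVA) or 10/1,000 nM (U-2932). RealTime-Glo luminescence was read daily from day 3 after 1 h at 37°C. Growth inhibition is 1 − RLU/mean of 48 untreated no-drug wells per plate.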

RIVA = experiment: as above; settings: 177Lu-lilotomab satetraxetan 0.5 ug/ml
Method in brief: as §1

| SMILES | growth inhibition by drug plus 177Lu-lilotomab satetraxetan (U-2932; 10 nM, time (day): 3) | growth inhibition by drug plus 177Lu-lilotomab satetraxetan (U-2932; 10 nM, time (day): 4) | growth inhibition by drug plus 177Lu-lilotomab satetraxetan (U-2932; 10 nM, time (day): 5) | growth inhibition by drug plus 177Lu-lilotomab satetraxetan (U-2932; 10 nM, time (day): 6) | growth inhibition by drug plus 177Lu-lilotomab satetraxetan (U-2932; 1000 nM, time (day): 3) | growth inhibition by drug plus 177Lu-lilotomab satetraxetan (U-2932; 1000 nM, time (day): 4) | growth inhibition by drug plus 177Lu-lilotomab satetraxetan (U-2932; 1000 nM, time (day): 5) | growth inhibition by drug plus 177Lu-lilotomab satetraxetan (U-2932; 1000 nM, time (day): 6) | growth inhibition by drug plus 177Lu-lilotomab satetraxetan (RIVA; 10 nM, time (day): 3) | growth inhibition by drug plus 177Lu-lilotomab satetraxetan (RIVA; 10 nM, time (day): 4) | growth inhibition by drug plus 177Lu-lilotomab satetraxetan (RIVA; 10 nM, time (day): 5) | growth inhibition by drug plus 177Lu-lilotomab satetraxetan (RIVA; 10 nM, time (day): 6) | growth inhibition by drug plus 177Lu-lilotomab satetraxetan (RIVA; 100 nM, time (day): 3) | growth inhibition by drug plus 177Lu-lilotomab satetraxetan (RIVA; 100 nM, time (day): 4) | growth inhibition by drug plus 177Lu-lilotomab satetraxetan (RIVA; 100 nM, time (day): 5) | growth inhibition by drug plus 177Lu-lilotomab satetraxetan (RIVA; 100 nM, time (day): 6) |
| --- | --- | --- | --- | --- | --- | --- | --- | --- | --- | --- | --- | --- | --- | --- | --- | --- |
| CC(=O)Nc1ccc(OC[C@](C)(O)C(=O)Nc2ccc([N+](=O)[O-])c(C(F)(F)F)c2)cc1 [Andarine (GTX-007)] | 0.0713 | 0.12 | 0.151 | 0.162 | -0.0087 | 0.0374 | 0.0839 | 0.127 | 0.585 | 0.603 | 0.615 | 0.608 | 0.404 | 0.5 | 0.511 | 0.533 |
| C=C1C[C@@H]2[C@H](CC[C@]3(C)C(=O)CC[C@@H]23)[C@@]2(C)C=CC(=O)C=C12 [Exemestane] | 0.052 | 0.106 | 0.138 | 0.169 | -0.0113 | 0.0549 | 0.0989 | 0.179 |  |  |  |  |  |  |  |  |
| CC(O)(CS(=O)(=O)c1ccc(F)cc1)C(=O)Nc1ccc(C#N)c(C(F)(F)F)c1 (stereo not drawn) [Bicalutamide (Casodex)] | 0.0109 | 0.0278 | 0.0445 | 0.0662 | -0.0729 | 0.0514 | 0.0207 | -0.0101 |  |  |  |  |  |  |  |  |
| O=C(O)c1nn(Cc2ccc(Cl)cc2Cl)c2ccccc12 [Lonidamine] | 0.0325 | 0.0863 | 0.132 | 0.173 | 0.0882 | 0.147 | 0.167 | 0.244 |  |  |  |  |  |  |  |  |
| N[C@@H](Cc1ccc(N(CCCl)CCCl)cc1)C(=O)O [Melphalan] | 0.0197 | 0.0283 | 0.0541 | 0.143 | 0.00364 | 0.0898 | 0.0598 | 0.0846 |  |  |  |  |  |  |  |  |
